About 2,000 (36%) of roughly 5,500 compounds were called active. About 18% were inconclusive and are not listed. Rule as the data show it: active = normalized growth mostly below about 0.91 (no sharp cut-off); inconclusive = no clear call, values can overlap the other calls; inactive = mostly above about 0.92. The list shows a part of the results.
Assay: chemical genetic growth profiling, strain panel (AID 1159580);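 also: tested at 20 µM; growth read once vehicle control cultures reached saturation at 30 °C; 1 = growth at the plate median or of vehicle wells; lower values mean less growth of the strain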
Conditions: growth OD

Measured: normalized growth

COC(=O)c1c(C)cc(OC(=O)c2c(C)c(Cl)c(O)c(C=O)c2O)c(C)c1O
inactive: S. cerevisiae deletion strains, locus YAL013W, strain DEP1, active compounds read low 1 | S. cerevisiae deletion strains, locus YBR021W, strain FUR4, active compounds read low 1 | S. cerevisiae deletion strains, locus YBR229C, strain ROT2, active compounds read low 1 | S. cerevisiae deletion strains, locus YCL029C, strain bik1, active compounds read low 0.985 | S. cerevisiae deletion strains, locus YDL035C, strain GPR1, active compounds read low 1.01 | S. cerevisiae deletion strains, locus YDL074C, strain BRE1, active compounds read low 1 | S. cerevisiae deletion strains, locus YDL101C, strain DUN1, active compounds read low 0.978 | S. cerevisiae deletion strains, locus YDL134C, strain PPH21, active compounds read low 0.994 | S. cerevisiae deletion strains, locus YDL185W, strain tfp1, active compounds read low 0.963 | S. cerevisiae deletion strains, locus YDL192W, strain arf1, active compounds read low 0.993 | S. cerevisiae deletion strains, locus YDR101C, strain arx1, active compounds read low 0.995 | S. cerevisiae deletion strains, locus YDR150W, strain NUM1, active compounds read low 0.984 | S. cerevisiae deletion strains, locus YDR162C, strain NBP2, active compounds read low 0.997 | S. cerevisiae deletion strains, locus YDR318W, strain mcm21, active compounds read low 0.99 | S. cerevisiae deletion strains, locus YDR388W, active compounds read low 0.985 | S. cerevisiae deletion strains, locus YDR502C, strain sam2, active compounds read low 0.984 | S. cerevisiae deletion strains, locus YEL061C, strain CIN8, active compounds read low 0.99 | S. cerevisiae deletion strains, locus YER110C, active compounds read low 0.989 | S. cerevisiae deletion strains, locus YER155C, strain BEM2, active compounds read low 1 | S. cerevisiae deletion strains, locus YER167W, strain BCK2, active compounds read low 1 | S. cerevisiae deletion strains, locus YGL078C, strain dbp3, active compounds read low 0.984 | S. cerevisiae deletion strains, locus YGL086W, strain mad1, active compounds read low 0.993 | S. cerevisiae deletion strains, locus YGL248W, strain PDE1, active compounds read low 0.979 | S. cerevisiae deletion strains, locus YGR078C, strain PAC10, active compounds read low 0.988 | S. cerevisiae deletion strains, locus YGR135W, strain pre9, active compounds read low 0.982 | S. cerevisiae deletion strains, locus YGR229C, strain SMI1, active compounds read low 0.971 | S. cerevisiae deletion strains, locus YGR252W, strain gcn5, active compounds read low 1 | S. cerevisiae deletion strains, locus YHR030C, strain SLT2, active compounds read low 0.993 | S. cerevisiae deletion strains, locus YHR079C, strain IRE1 (second series), active compounds read low 0.987 | S. cerevisiae deletion strains, locus YHR094C, strain hxt1, active compounds read low 0.987 | S. cerevisiae deletion strains, locus YHR129C, strain ARP1, active compounds read low 1 | S. cerevisiae deletion strains, locus YHR200W, strain rpn10, active compounds read low 0.985 | S. cerevisiae deletion strains, locus YIL066C, strain RNR3, active compounds read low 0.973 | S. cerevisiae deletion strains, locus YIL073C, strain SPO22, active compounds read low 0.906 | S. cerevisiae deletion strains, locus YIL125W, strain kgd1, active compounds read low 1 | S. cerevisiae deletion strains, locus YIR030C, strain dcg1, active compounds read low 0.983 | S. cerevisiae deletion strains, locus YJL095W, strain BCK1, active compounds read low 1.01 | S. cerevisiae deletion strains, locus YJL134W, strain LCB3, active compounds read low 0.989 | S. cerevisiae deletion strains, locus YJL168C, strain set2, active compounds read low 0.992 | S. cerevisiae deletion strains, locus YJL187C, strain SWE1 (second series), active compounds read low 0.983 | S. cerevisiae deletion strains, locus YJR043C, strain POL32, active compounds read low 1 | S. cerevisiae deletion strains, locus YJR075W, strain HOC1, active compounds read low 1 | S. cerevisiae deletion strains, locus YKL009W, strain mrt4, active compounds read low 0.984 | S. cerevisiae deletion strains, locus YKL068W, active compounds read low 0.984 | S. cerevisiae deletion strains, locus YKL085W, strain MDH1 (second series), active compounds read low 0.996 | S. cerevisiae deletion strains, locus YKL085W, strain MDH1, active compounds read low 0.996 | S. cerevisiae deletion strains, locus YKL190W, strain CNB1, active compounds read low 0.992 | S. cerevisiae deletion strains, locus YKR001C, strain vps1, active compounds read low 0.989 | S. cerevisiae deletion strains, locus YLR039C, strain RIC1, active compounds read low 1 | S. cerevisiae deletion strains, locus YLR058C, strain SHM2, active compounds read low 0.988 | S. cerevisiae deletion strains, locus YLR102C, strain apc9, active compounds read low 0.982 | S. cerevisiae deletion strains, locus YLR262C, strain YPT6, active compounds read low 0.968 | S. cerevisiae deletion strains, locus YLR268W, strain sec22, active compounds read low 0.972 | S. cerevisiae deletion strains, locus YLR330W, strain CHS5, active compounds read low 0.993 | S. cerevisiae deletion strains, locus YLR342W, strain FKS1 (second series), active compounds read low 0.979 | S. cerevisiae deletion strains, locus YLR371W, strain rom2, active compounds read low 0.98 | S. cerevisiae deletion strains, locus YLR418C, strain cdc73, active compounds read low 1 | S. cerevisiae deletion strains, locus YML016C, strain PPZ1, active compounds read low 0.992 | S. cerevisiae deletion strains, locus YML032C, strain rad52, active compounds read low 0.981 | S. cerevisiae deletion strains, locus YML124C, strain tub3, active compounds read low 0.985 | S. cerevisiae deletion strains, locus YMR078C, strain ctf18, active compounds read low 0.981 | S. cerevisiae deletion strains, locus YMR223W, strain ubp8, active compounds read low 0.979 | S. cerevisiae deletion strains, locus YMR263W, strain SAP30, active compounds read low 0.971 | S. cerevisiae deletion strains, locus YMR307W, strain GAS1, active compounds read low 0.972 | S. cerevisiae deletion strains, locus YNL067W, strain RPL9B, active compounds read low 0.995 | S. cerevisiae deletion strains, locus YNL128W, strain TEP1, active compounds read low 0.998 | S. cerevisiae deletion strains, locus YNL153C, strain GIM3, active compounds read low 0.986 | S. cerevisiae deletion strains, locus YNL233W, strain BNI4, active compounds read low 0.989 | S. cerevisiae deletion strains, locus YNL250W, strain rad50, active compounds read low 0.997 | S. cerevisiae deletion strains, locus YNL271C, strain bni1, active compounds read low 0.996 | S. cerevisiae deletion strains, locus YNL298W, strain CLA4, active compounds read low 0.98 | S. cerevisiae deletion strains, locus YNL307C, strain MCK1, active compounds read low 0.98 | S. cerevisiae deletion strains, locus YNL322C, strain KRE1, active compounds read low 1 | S. cerevisiae deletion strains, locus YNR052C, strain pop2, active compounds read low 0.979 | S. cerevisiae deletion strains, locus YOL006C, strain TOP1, active compounds read low 1.03 | S. cerevisiae deletion strains, locus YOL012C, strain htz1 0.881 | S. cerevisiae deletion strains, locus YOL147C, strain pex11, active compounds read low 0.981 | S. cerevisiae deletion strains, locus YOR061W, strain CKA2, active compounds read low 0.999 | S. cerevisiae deletion strains, locus YOR069W, strain VPS5, active compounds read low 0.986 | S. cerevisiae deletion strains, locus YOR136W, strain idh2, active compounds read low 0.993 | S. cerevisiae deletion strains, locus YOR144C, strain elg1, active compounds read low 0.978 | S. cerevisiae deletion strains, locus YOR184W, strain ser1, active compounds read low 0.976 | S. cerevisiae deletion strains, locus YOR316C, strain cot1, active compounds read low 0.996 | S. cerevisiae deletion strains, locus YPL055C, strain LGE1, active compounds read low 0.984 | S. cerevisiae deletion strains, locus YPL241C, strain CIN2, active compounds read low 0.989 | S. cerevisiae deletion strains, locus YPR119W, strain clb2, active compounds read low 0.975 | S. cerevisiae deletion strains, locus YPR141C, strain kar3, active compounds read low 0.986 | S. cerevisiae deletion strains, locus YPR163C, strain tif3, active compounds read low 0.977 | S. cerevisiae deletion strains, locus YPR167C, strain met16, active compounds read low 0.993 | S. cerevisiae deletion strains, strain wtn01, active compounds read low 0.975 | S. cerevisiae strains, strain wild type, active compounds read low 1.01

— PubChem BioAssay AID1159580 (chemical genetic matrix, 2015)
